# In PubChem BioAssay AID1434 (Sanford-Burnham Center for Chemical Genomics, 2008):
# The campaign covered roughly 220,000 compounds. About 1,600 (0.73%) were called active.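 The calls were made as follows: active = mean inhibition across duplicate retests at 20 µM reaching about 50% (limit read from the data); inactive = the rest, inconclusive results apart.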 Only a selection was taken, and actives are over-represented in it overall.
# Target: Runt-related transcription factor 1 (Homo sapiens) + Core-binding factor subunit beta (Homo sapiens) (UniProt Q01196+Q13951)
# Sequence (Q01196 whole entry, looked up): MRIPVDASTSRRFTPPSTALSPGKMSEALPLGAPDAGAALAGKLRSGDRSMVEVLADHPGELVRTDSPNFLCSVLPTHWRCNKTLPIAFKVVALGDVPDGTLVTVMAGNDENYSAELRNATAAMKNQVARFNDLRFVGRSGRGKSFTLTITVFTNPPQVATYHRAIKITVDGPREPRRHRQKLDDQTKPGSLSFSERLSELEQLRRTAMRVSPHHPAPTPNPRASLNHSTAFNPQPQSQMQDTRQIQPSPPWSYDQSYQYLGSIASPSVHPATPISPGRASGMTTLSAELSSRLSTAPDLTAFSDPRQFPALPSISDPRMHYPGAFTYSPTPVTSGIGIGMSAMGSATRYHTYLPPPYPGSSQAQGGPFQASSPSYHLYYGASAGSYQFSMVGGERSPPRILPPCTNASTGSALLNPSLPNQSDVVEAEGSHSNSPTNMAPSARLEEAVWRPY
# Sequence (Q13951 whole entry, looked up): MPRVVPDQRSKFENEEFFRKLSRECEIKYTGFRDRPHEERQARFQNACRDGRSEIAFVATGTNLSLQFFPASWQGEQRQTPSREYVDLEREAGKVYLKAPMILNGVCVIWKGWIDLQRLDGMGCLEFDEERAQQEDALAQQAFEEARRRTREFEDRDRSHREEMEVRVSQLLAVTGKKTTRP
# Assay: inhibitors of RUNX1 Runt–CBFb-SMMHC binding, primary screen, biochemical, FRET, Cerulean-Runt, Venus-CBFb-SMMHC, uHTS (AID 1434);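 also: 0% = DMSO wells and 100% = wells with excess untagged CBFb-SMMHC; inhibitors lower the FRET ratio by blocking Runt binding to CBFb-SMMHC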
# Settings: Cerulean-Runt/Venus-CBFb-SMMHC FRET ratio 530/480, 1 h, at 20 µM, stronger effect = higher value
Structure (SMILES),inhibition,inhibition (retest duplicate average)
Cc1ccc2nc(NCCCNC(=O)c3cnccn3)c(C#N)cc2c1,32% (inactive),–
COc1cccc(C(=O)Nc2ccc(N3CCCC3)cc2)c1,5.7% (inactive),–
COC(=O)C1=CN(C)C=C(C(=O)OC)C1c1ccc(Cl)cc1Cl,60.9% (active),91.8%
COc1ccc(S(=O)(=O)Nc2ccc3oc(C)c(C(C)=O)c3c2)cc1,-0.7% (inactive),–
C=CCN(CC=C)C(=O)COC(=O)c1n[nH]c2ccccc12,-3% (inactive),–
COCCC(=O)Nc1ccc2c(c1)CN(C(=O)CCOC)CC2,-1% (inactive),–
COc1cc(C(=O)N2C(=O)c3cccc(N)c3C2=O)cc(OC)c1OC,87.1% (active),51.3%
N=c1oc2ccccc2cc1C(=O)N/N=C/c1ccccc1,-6.4% (inactive),–
CCCCCCc1cc2cc(-c3nnc(-c4ccccc4)o3)c(=O)oc2cc1O,80.9% (active),146%
Cc1cc(Cl)ccc1NNC(=O)c1snnc1C,-2.5% (inactive),–
C=CCn1c(SCC(N)=O)nnc1-c1cc2c(s1)CCC(CC)C2 (stereo not drawn),-3.6% (inactive),–
N#CC1=C(N)OC2=C(C(=O)CCC2)C1C1CC=CCC1 (stereo not drawn),4.6% (inactive),–
CC(=O)Nc1cccc([N+](=O)[O-])c1,0.2% (inactive),–
Cc1ccc(C(=O)OC(C)CN2CCOCC2)cc1 (stereo not drawn),-0.1% (inactive),–
COC(=O)Cc1c(C)c2ccc(OCC(=O)NCc3ccc4c(c3)OCO4)cc2oc1=O,-5.4% (inactive),–
O=C1c2ccccc2S(=O)(=O)N1CC(O)Cn1c2ccccc2c2ccccc21 (stereo not drawn),4.1% (inactive),–
N#Cc1c(N)n(CCOC(=O)c2ccc(Cl)cc2)c2nc3ccccc3nc12,116% (active),152%
COc1ccc(CCNC(=O)c2ccco2)cc1,-1.4% (inactive),–
N#CC1=C(N)N(c2ccccc2)C2=C(C(=O)CCC2)C1c1ccccc1 (stereo not drawn),29.5% (inactive),–
CCOc1cc(NC(=O)CCl)c(OCC)cc1NC(C)=O,1.1% (inactive),–
Cc1nn(C)c(C)c1S(=O)(=O)N1CCC(CO)(Cc2ccc(Cl)cc2)CC1,2.4% (inactive),–
COc1ccc(Cc2nnc(NC(=O)c3cc(OC)c(OC)c(OC)c3)s2)cc1OC,-2% (inactive),–

Structure (SMILES),inhibition,inhibition (retest duplicate average)
Cc1cc(C)c2nc3nc(C)cc(C)c3c(N)c2c1,60.1% (active),71.5%
CCOc1ccccc1C1C(C(=O)OC)=CN(C)C=C1C(=O)OC,42% (inactive),–
Cc1[nH]c2ccccc2c1/C=N/NC(=O)CNC(=O)c1ccc2c(c1)OCO2,1.7% (inactive),–
CCOc1ccc2nc(NCCNS(=O)(=O)c3ccccc3)c(C#N)cc2c1,34% (inactive),–
Cc1ccc(Nc2nc(N)nc(CN3CCN(Cc4ccccc4)CC3)n2)cc1Cl,1.7% (inactive),–
COCc1ccc(C(=O)N2CCc3c([nH]c4ccccc34)C2c2ccccn2)s1 (stereo not drawn),2.3% (inactive),–
Cc1ccc(C)c(Cn2nnc3c(=O)[nH]c(C(=O)Nc4ccc(F)cc4)nc32)c1,1.2% (inactive),–
C/C(N)=C(/C#N)C(=O)COC(=O)C1CCN(C(=O)c2ccc(Cl)cc2)CC1,0.8% (inactive),–
Cc1ccc(NC(=O)C2(N3CCC3=O)CCCCC2)cc1,3.4% (inactive),–
Cc1ccc(S(=O)(=O)NCCc2nnc3ccc(SCc4cccnc4)nn23)cc1,-6.7% (inactive),–
NS(=O)(=O)c1ccc(NC2=CC(c3ccc(F)cc3)N(c3ccc(S(N)(=O)=O)cc3)C2=O)cc1 (stereo not drawn),-4.3% (inactive),–
CCN1CC=C2C(C#N)=C(N)C(C#N)(C#N)[C@H](c3ccoc3)[C@H]2C1,-20.7% (inactive),–
COc1ccccc1/C=C/C1=NC(=C\N(C)C)/C(=O)O1,89.1% (active),91.9%
CC(=O)Nc1ccc(Sc2ccccc2C(=O)N2CCCC2)cn1,-3.9% (inactive),–
O=C(CCCO)N/N=C/c1cc(Br)ccc1O,14.5% (inactive),–
COc1ccc(O[C@H]2C=C[C@@H](c3ccccc3)O[C@@H]2CO/N=C/C[C@@H]2C=C[C@H](OC(C)=O)[C@@H](COC(C)=O)O2)cc1,-12.9% (inactive),–
CC(C)Cn1c(CCC(=O)O)ccc1-c1cccs1,179% (active),134%
Fc1cc(F)c2nc(Nc3nc4c(F)cccc4s3)sc2c1,4.2% (inactive),–
Cc1nc(C(=O)NCc2ccccc2)sc1C1(C)CC(c2cccnc2)=NO1 (stereo not drawn),0.2% (inactive),–
CC(C)N1C(=S)SC(C)(C)C1n1oc(=O)n(-c2ccc(Cl)c(Cl)c2)c1=O (stereo not drawn),4.2% (inactive),–
Cc1ccnc(-n2sc3ccccc3c2=O)n1,54.6% (active),58.2%
CN(C)c1nc(N)nc(Cn2nnc(-c3ccc(C(F)(F)F)cc3)n2)n1,1.3% (inactive),–

Structure (SMILES),inhibition,inhibition (retest duplicate average)
CCCNC(=O)c1c(N)n(-c2ccc(S(N)(=O)=O)cc2)c2nc3ccccc3nc12,80.5% (active),104%
CCCn1c(=O)c2c(C(F)(F)F)cc(-c3cccs3)nc2n(CCC)c1=O,1.9% (inactive),–
CCc1ccc(NC(=O)Nc2ccncc2)cc1,-0.3% (inactive),–
CC/C(=N\NC(=O)c1ccccc1Cl)c1ccc(Br)s1,-0.6% (inactive),–
CN1CCNC(=O)C1CC(=O)NCCC1=CCCCC1 (stereo not drawn),-1.1% (inactive),–
N#Cc1c(C(F)(F)F)cc(-c2cccs2)nc1N1CCCCC1,82.5% (active),79.2%
CC(C)N(Cc1ccccc1)C(=O)COC(=O)c1cnccn1,-2.4% (inactive),–
O=c1c2ccccc2c(-c2ccccc2)nn1Cc1ccccc1,1.4% (inactive),–
Cc1ccc(Cl)cc1NC(=O)c1ccccn1,-0.3% (inactive),–
CCN(CC)c1nc(-c2ccccc2)cc(C(F)(F)F)c1C#N,130% (active),57.3%
CCOC(=O)C1CCN(C(=O)C2(NC(=O)Nc3cccc(F)c3)CCCCC2)CC1,-6.4% (inactive),–
CCn1c(=N)c(C(=O)NCCCOC)cc2c(=O)n3cccc(C)c3nc21,58.1% (active),72.9%
CN1CCN(Cc2c(O)ccc3c2oc(=O)c2ccccc23)CC1,-13.8% (inactive),–
O=C(CSc1nc2ccccc2o1)N/N=C/c1ccccc1C(=O)O,0.7% (inactive),–
COCCCNC(=S)NC(=O)c1ccc([N+](=O)[O-])cc1,4.6% (inactive),–
O=C(Oc1ccccc1)Oc1ccc2c(c1)oc(=O)c1ccccc12,-17.7% (inactive),–
Cc1ccc(-n2c(=O)c(C#N)cc3c(=O)n4ccccc4nc32)cc1C,58.7% (active),72.9%
COc1ccc(CNC(=O)c2cc3c(=O)n4ccccc4nc3n(CC3CCCO3)c2=N)cc1 (stereo not drawn),92.1% (active),159%
Cc1ccccc1NC(=S)Nc1cccc([N+](=O)[O-])c1,5.7% (inactive),–
O=C(Nc1cc2ccccc2oc1=O)C1CCCCC1,-0.3% (inactive),–
